Shown are actives, neighbours in structure and some others; about 5.7% of the full set was active somewhere.
Giardia killer: kills Giardia lamblia; Giardia lamblia trophozoite viability; activity change, % at 7.66 µM, hits read low; hit rate 0.15% among 340,000; AID 540267; in the data active = activity change below about -80%; inconclusive = between about -30% and that limit;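 also: parasites exposed to compound for two days anaerobically before the ATP read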
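Killing of trophozoites was scored by loss of ATP luminescence after a 48 hrs anaerobic exposure to compounds at 37 deg C, using 100 cells per well.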
A549 viability: counter-screen for Nrf2 inhibitors: cytotoxicity in A549 cells; A549 ARE-Fluc cells, CellTiter-Fluor viability, 18-24 h; AID 504648; hit rate 0.16% among 390,000; Potency, µM (series often up to 46 µM), for the others: at the top dose activity change, negative = cytotoxicity, most hits filed as inhibitors; also: potency is read from the fitted curve at half-maximal effect
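Cytotoxicity counterscreen: CellTiter-Fluor fluorescence was measured in A549 ARE_Fluc cells after 18-24 h of compound exposure in a concentration series. The subsequent BugLite luminescent read reports ARE-luciferase activity.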
Nrf2 inh: Nrf2 pathway inhibition | A549 ARE-Fluc reporter, luciferase luminescence, 18-24 h | Potency, µM (top dose mostly 46 µM), inactives show at the highest dose activity change, negative = inhibition, usual class: inhibitors | hit rate 2.1% among 360,000 | AID 504444; also: potency is read from the fitted curve at half-maximal effect; nearly all actives have a fitted effect of over 60% in size
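Cells were seeded and rested 2 h, then exposed to compounds for 18-24 h. CellTiter-Fluor was read first as a viability measure. BugLite was added 15 min before the final luminescent read of ARE-luciferase activity in A549 cells.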
KB-3-1 tox: kills parental KB-3-1 adenocarcinoma cells | Potency, µM (highest dose often 46.1 µM), usual class: cytotoxic | hit rate 1.4% among 400,000 | AID 1347075 | KB-3-1 viability, CellTiter-Glo ATP luminescence, 72 h; also: potency is read from the fitted curve at half-maximal effect; nearly all actives have a fitted effect of over 60% in size
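Cells are dispensed, compounds pinned in, plates held at 37 °C for 72 h, then CellTiter-Glo is added and luminescence read after 10 minutes. Cell line: parental KB-3-1 in phenol-red-free DMEM, 10% FBS.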
KB-V1 MDR tox: KB-V1 MDR subline cytotoxicity | KB-V1 MDR cells viability, CellTiter-Glo, 72 h | Potency, µM (series often up to 46.1 µM), actives largely listed as cytotoxic | hit rate 3.4% among 400,000; also: potency is read from the fitted curve at half-maximal effect; nearly all actives have a fitted effect of over 60% in size
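Following 72 h at 37 degrees C with compound, KB-V1 cell viability was read by CellTiter-Glo luminescence, medium being phenol-red-free DMEM plus 10% FBS; concentration-response parameters came from normalized, curve-fitted qHTS data.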
PI4K2A inh: PI4K2A (human) kinase inhibition. AID 1346378. purified PI4K2A, ADP-Glo luminescence, 1 h; hits give low values. activity change, negative = inhibition, % at 76.9 µM. hit rate 0.13% among 420,000; in the data active = activity change below about -50%; inconclusive = mostly about -30% to -49%;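 also: -100% = wells without enzyme as full effect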
Target sequence (Q9BTU6 whole entry, looked up): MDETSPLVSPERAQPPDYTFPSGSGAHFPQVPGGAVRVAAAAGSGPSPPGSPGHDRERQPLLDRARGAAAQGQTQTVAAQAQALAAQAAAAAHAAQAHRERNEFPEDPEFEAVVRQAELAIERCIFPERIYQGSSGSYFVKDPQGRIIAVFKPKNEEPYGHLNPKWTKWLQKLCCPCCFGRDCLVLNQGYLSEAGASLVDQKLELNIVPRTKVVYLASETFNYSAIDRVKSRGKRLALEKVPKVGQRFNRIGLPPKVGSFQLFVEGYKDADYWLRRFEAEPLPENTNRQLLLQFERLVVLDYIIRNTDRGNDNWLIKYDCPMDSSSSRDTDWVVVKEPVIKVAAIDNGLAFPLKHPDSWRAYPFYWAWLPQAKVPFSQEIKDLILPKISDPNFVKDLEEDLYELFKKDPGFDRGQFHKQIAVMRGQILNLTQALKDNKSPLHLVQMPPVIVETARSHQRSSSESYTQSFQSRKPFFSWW
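In this quantitative HTS, ADP production by PI4K2A was quantified luminescently after 1 h at ambient temperature; 100 microM adenosine served as plate-quality control.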
An asterisk follows results filed as active. Unless noted, calls follow the shape of the dose curve; as a rule, active = well fitted curve in the direction sought with a large enough effect; inconclusive = small, poorly fitted or top-dose-only effect, or another doubt; inactive = no such curve, though single readings can be large; an effect the other way counts as inactive or inconclusive. Unless noted, % is scaled to controls: 0 for no effect and ±100 for the full control effect.

Results for O=C(N/N=C/c1cccnc1)c1cc(-c2ccc(Cl)cc2)nc2ccccc12 ?
Giardia killer: 0; A549 viability: 0%; Nrf2 inh: inconclusive; KB-3-1 tox: inactive; KB-V1 MDR tox: inconclusive; PI4K2A inh: 3

What do the screens show for `CCOCN(C(=O)Cn1cnc2cc(C)c(C)cc21)c1c(C)cccc1CC`?
A549 viability: -11%; Nrf2 inh: 2%; KB-3-1 tox: inconclusive; KB-V1 MDR tox: 5.2µM*; PI4K2A inh: -1

What do the screens show for `C#CCOc1nc2c(c(=O)n(C)c(=O)n2C)n1Cc1ccccc1`?
Giardia killer: 0; A549 viability: -3%; Nrf2 inh: inconclusive; KB-3-1 tox: inactive; KB-V1 MDR tox: inactive; PI4K2A inh: 4

Results for CCN(CC)c1ccc2nc3ccc(N)cc3[n+](-c3ccccc3)c2c1 ?
Giardia killer: -18; A549 viability: 18µM*; Nrf2 inh: 15µM*; KB-3-1 tox: 0.73µM*; KB-V1 MDR tox: inconclusive; PI4K2A inh: inconclusive

How did O=C(Oc1c(CN2CCOCC2)cc(Cl)c2cccnc12)c1ccc(F)cc1 do in these assays?
Giardia killer: 1; Nrf2 inh: 23µM*; KB-3-1 tox: 5.8µM*; KB-V1 MDR tox: 3.3µM*; PI4K2A inh: -5

Results for COCCCNC(=O)COc1ccc(Br)cc1Cl ?
Giardia killer: 1; A549 viability: 3%; Nrf2 inh: 18%; KB-3-1 tox: inactive; KB-V1 MDR tox: 21µM*; PI4K2A inh: -2

What do the screens show for `CCOC(=O)N1CC=C2C(C#N)=C(N)C(C#N)(C#N)[C@H](c3ccc(OC(C)C)c(OCC)c3)[C@H]2C1`?
Giardia killer: 6; A549 viability: 0%; KB-3-1 tox: inactive; KB-V1 MDR tox: inactive; PI4K2A inh: 5

Results for CC1OC(C2CCCCC2)Cc2[nH]c(=S)[nH]c(=O)c21 (centres undefined) ?
KB-3-1 tox: inactive; KB-V1 MDR tox: inconclusive; PI4K2A inh: 1

What do the screens show for `COC(=O)C1=C[C@@H](C(=O)OC)[C@@H]2C3=C(C(=O)[C@@]2(C)NC(=O)c2ccccc2)[C@H](C)[C@@H]2C(=O)N(c4ccccc4)C(=O)[C@@H]2[C@@H]3C1`?
Giardia killer: 30; A549 viability: 5%; Nrf2 inh: 17%

Results for CCn1c(CNc2nc3ccccc3n2C(C)C)nc2ccccc21 ?
Giardia killer: -21; A549 viability: -3%; Nrf2 inh: -21%; KB-3-1 tox: inactive; KB-V1 MDR tox: 12µM*; PI4K2A inh: 2

How did O=C(Nc1sc2c(c1C(=O)NCC1CCCO1)CCCC2)c1cccs1 (centres undefined) do in these assays?
Giardia killer: 2; A549 viability: -14%; Nrf2 inh: 21µM*; KB-3-1 tox: inactive; KB-V1 MDR tox: inactive; PI4K2A inh: 1

What do the screens show for `COC(=O)c1cc(-c2ccc(Cl)s2)c(=O)n2c1CCC2`?
PI4K2A inh: -3

How did Cc1ccc(S(=O)(=O)Nc2cccc(Cl)c2)cc1NC(=O)C1CC1 do in these assays?
Giardia killer: -14; A549 viability: 0%; Nrf2 inh: inconclusive; KB-3-1 tox: inconclusive; KB-V1 MDR tox: 21µM*; PI4K2A inh: -6

What do the screens show for `O=C1CC(c2ccc(F)cc2)Cc2nc(N3CCN(c4ccccc4)CC3)ncc21` (centres undefined)?
Giardia killer: 23; A549 viability: -2%; Nrf2 inh: -10%; KB-3-1 tox: inactive; KB-V1 MDR tox: inactive; PI4K2A inh: 6

How did COc1ccccc1C(=O)Nc1ccc(S(=O)(=O)N2CCCCC2c2cccnc2)cc1 (centres undefined) do in these assays?
Giardia killer: 19; A549 viability: -20%; Nrf2 inh: 16µM*; KB-3-1 tox: inactive; KB-V1 MDR tox: inactive; PI4K2A inh: 7

What do the screens show for `Cc1ccccc1OCC(=O)N/N=C/c1ccc([N+](=O)[O-])o1`?
Giardia killer: -93*; A549 viability: -17%; Nrf2 inh: inconclusive; KB-3-1 tox: inactive; KB-V1 MDR tox: inactive; PI4K2A inh: 1

How did CN1CCOCCOc2ccccc2OCCOCC1 do in these assays?
Giardia killer: -14; A549 viability: 0%; Nrf2 inh: 1%; KB-3-1 tox: inactive; KB-V1 MDR tox: inactive; PI4K2A inh: -4

Results for O=C(N/N=C/c1ccc(Cl)cc1)c1cc2c(s1)-c1ccccc1CC2 ?
Giardia killer: 13; A549 viability: -14%; KB-3-1 tox: 21µM*; KB-V1 MDR tox: inconclusive; PI4K2A inh: 5

How did O=C(Nc1ccc(F)cc1)N1CCCN(c2nccc(C(F)(F)F)n2)CC1 do in these assays?
Giardia killer: -14; A549 viability: inconclusive; Nrf2 inh: 12µM*; KB-3-1 tox: inactive; KB-V1 MDR tox: inactive; PI4K2A inh: -2

How did COC(=O)N1CCc2c(sc(NC(=O)C3=COCCO3)c2C#N)C1 do in these assays?
Giardia killer: -4; A549 viability: -19%; Nrf2 inh: 23%; KB-3-1 tox: 2.3µM*; KB-V1 MDR tox: inconclusive; PI4K2A inh: -1

Results for O=C(Cn1c(-c2cncs2)nc2ccccc21)N1CCOCC1 ?
PI4K2A inh: 3

How did O=C(CCc1ccccc1)N[C@H]1[C@@H](OC(=O)c2ccc([N+](=O)[O-])cc2)CCC[C@]12C(=O)N(Cc1ccccc1)c1ccccc12 do in these assays?
PI4K2A inh: 6

What do the screens show for `Cc1ccc(C(=O)Nc2ccc3c(c2)N(C)C(=O)c2ccccc2S3)cc1`?
A549 viability: inconclusive; KB-3-1 tox: 16µM*; KB-V1 MDR tox: inconclusive; PI4K2A inh: 3

Results for COc1ccc(C(=O)C2CCN(C(=S)NCCc3ccc(OC)c(OC)c3)CC2)cc1 ?
Giardia killer: -26; A549 viability: -24%; Nrf2 inh: 16µM*; KB-3-1 tox: inactive; KB-V1 MDR tox: inactive; PI4K2A inh: 6

Bioassay records from PubChem.
